Screening data from PubChem.
EWS-Fli inh: inhibitors of EWS/Fli oncoprotein transcriptional activity | A673 NR0B1-luciferase reporter, viability-normalised | inhibition, % at 12.6 µM | 350,000 compounds, 0.67% hits | AID 651661;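 active = mean inhibition of at least 50% after viability correction, with every replicate also passing that limit; inconclusive = mean reaches 50% but only one of two replicates passes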;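 note: firefly luciferase signal divided by Alamar Blue viability fluorescence both relative to DMSO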
Wnt act: activates Wnt/beta-catenin signaling in a reporter cell assay | AID 743398 | 300,000 compounds, 1.2% hits | activator, plate reader | activation, % at 9.35 µM; in the data active = activation above about 30%, passing the limit was not always enough; inconclusive = no clear call, values can overlap the other calls;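 note: 0% = neutral control wells and 100% = positive control wells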
esBAF inh: blocks esBAF chromatin remodeling in mouse ES cells. reporter increase, % at 12.5 µM. AID 602393. Bmi1-luciferase knock-in reporter, 24 h; 100% = twice the neutral-well signal. 350,000 compounds, 2% hits; in the data active = activation above about 40%; inconclusive = no clear call, values can overlap the other calls;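 note: 0% = median of the plate's neutral control wells and 100% = double that signal; a rise in the Bmi1 reporter signal indicates esBAF inhibition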
MITF act: MITF TRPM1 promoter activation in melanoma cells; activation, % at 12.5 µM; 300,000 compounds, 0.75% hits; SK-MEL-5 TRPM1-promoter luciferase, 24 h; % of positive control, neutral wells = 0;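 active = mean activation of at least 80% with every replicate also reaching 80%; inconclusive = mean reaches 80% but some replicate falls short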;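 note: 0% = neutral control wells and 100% = parthenolide positive control wells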
MITF TRPM1 inh: inhibitors of MITF-driven TRPM1 promoter in melanoma cells | SK-MEL-5 TRPM1 promoter luciferase, 24 h | 330,000 compounds, 0.83% hits | inhibition, % at 12.5 µM;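 active = mean inhibition across replicates of 60% or more, whatever share of single replicates reaches that level; inconclusive = some that reach 60%, reason not given; inactive = mean inhibition across replicates below 60%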
PAX8 inh HTS: PAX8 transcriptional activity inhibition; RMG-I TPO-luciferase reporter, SteadyGlo, 24 h; inhibition, % at 12.6 µM; 360,000 compounds, 1.2% hits; AID 652154;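 active = mean replicate inhibition at least 60% with every replicate also reaching 60%; inconclusive = only one of the two criteria is met; inactive = mean below 60% and not all replicates reaching 60%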;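 note: luciferase light reporting Pax8 driven TPO promoter activity; plate controls were median of neutral control wells for no effect and mitoxantrone controls for full effect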
Active calls of the source: *; ? = inconclusive; nt = no result given. Rows were chosen to be rich in hits. Some 4% of all compounds tested hit in one or more screens of this group.

SMILES	EWS-Fli inh	Wnt act	esBAF inh	MITF act	MITF TRPM1 inh	PAX8 inh HTS
O=C(c1ccc(-c2ccc([N+](=O)[O-])cc2)o1)N1CCCCCCC1	-86	26	20	17	-17	-173
COc1ccc(CN(C)C[C@H]2OCCCC[C@@H](C)Oc3ccc(NC(=O)Nc4ccc(F)cc4)cc3C(=O)N([C@@H](C)CO)C[C@@H]2C)cc1	-12	nt	-2	nt	nt	85*
C[C@@H]1CN([C@@H](C)CO)C(=O)c2cc(NC(=O)Nc3ccc(F)cc3)ccc2O[C@@H](C)CCCCO[C@@H]1CN(C)Cc1ccccc1	11	nt	2	nt	nt	2
O=C(CSc1nnc(-c2ccc(O)cc2)o1)Nc1cccc(O)c1	-53	34*	12	66	-65	-135
Cc1nc(CSc2nnc(C)s2)cs1	-11	1	nt	-4	-4	85*
Cc1ccc(-c2nnc(Nc3ccccc3)o2)cc1	63*	-1	-80	-4	6	nt
N#Cc1ccc(NC(=S)/N=C(\N)c2ccccc2)cc1	-68	-1	?	nt	nt	-141
COC(=O)c1c(NC(=O)CCCC(=O)O)sc(C)c1C	nt	-1	-8	-5	6	nt
Cc1ccc(S(=O)(=O)Nc2ccc3c(c2)C(=O)N([C@H](C)CO)C[C@@H](C)[C@@H](CN(C)C(=O)Nc2c(C)noc2C)OCCCC[C@@H](C)O3)cc1	11	nt	5	nt	nt	12
CC(C)(C)C(=O)Nc1ccc(NC(=O)c2ccco2)nc1	88*	-13	-83	-90	92*	109*
CC[C@]12c3[nH]c4ccc(Cl)cc4c3CCN1C(=O)[C@@H](CC(=O)NC/C=C(\C)CCC=C(C)C)C[C@@H]2C(=O)N1CCN(C(=O)C2CC2)CC1	8	-4	12	-35	39	75*
C[C@H]1CN([C@@H](C)CO)C(=O)Cc2cc(NC(=O)Nc3ccc(C(F)(F)F)cc3)ccc2O[C@@H]1CN(C)S(=O)(=O)c1cn(C)cn1	0	nt	-2	nt	nt	12
C[C@@H]1CN([C@@H](C)CO)C(=O)c2cc(N(C)C)ccc2O[C@@H](C)CCCCO[C@@H]1CN(C)C(=O)Nc1ccc2c(c1)OCO2	-9	nt	1	nt	nt	7
C[C@@H]1CN([C@H](C)CO)C(=O)c2cc(Br)cnc2O[C@H]1CN(C)C(=O)C1CC1	-3	nt	-4	nt	nt	nt
Cc1onc(-c2ccccc2)c1C(=O)Nc1ncc([N+](=O)[O-])s1	19	-10	-14	-3	3	20
COc1ccc2c3c([nH]c2c1)[C@@H](CO)N(C(=O)Nc1ccc(F)cc1)CC31CN(C(=O)Cc2ccncc2)C1	-4	nt	nt	nt	nt	nt
O=C(C[C@@H]1C[C@H]2c3cc(NC(=O)Nc4ccc(C(F)(F)F)cc4)ccc3O[C@H]2[C@@H](CO)O1)NC1CCCCC1	-10	nt	0	nt	nt	-12
CCC(C)Nc1nc(Cl)nc(N(C#N)CN2C(=O)c3ccccc3S2(=O)=O)n1 (stereo not drawn)	16	nt	nt	-67	69*	11
CO[C@H]1CN(C)C(=O)c2ccc(NC(=O)Nc3cccc(F)c3)cc2OC[C@H](C)N(C(=O)C2CC2)C[C@@H]1C	-7	nt	nt	nt	nt	nt
Cc1csc(NC(=O)Nc2cccc(Cl)c2)n1	nt	49*	88*	65	-67	-184
CN1C(=O)c2cc(NC(=O)c3ccccc3Cl)ccc2OC[C@@H]2O[C@H](CC(=O)NCC(F)(F)F)CC[C@@H]21	-3	nt	6	nt	nt	-5
O=C(C[C@@H]1CC[C@@H]2NC[C@@H](O)COC[C@H]2O1)Nc1ccccc1	4	nt	-3	nt	nt	2
O=C(Nc1ccccc1)c1ccccc1O	nt	nt	51*	nt	-36	nt
CCC(C)NC(=O)Nc1ccc(Br)cc1 (stereo not drawn)	-44	nt	nt	19	-19	-88
O=C(N/N=C/c1ccccc1Cl)c1ccncc1	-11	10	-2	nt	4	-12
SMILES	EWS-Fli inh	Wnt act	esBAF inh	MITF act	MITF TRPM1 inh	PAX8 inh HTS
CCCNC(=O)N1CC2(C1)[C@H](c1ccccc1)[C@@H](CO)N2Cc1ccccc1	-6	nt	nt	nt	nt	nt
COc1ccc(C(CC(=O)c2ccc(C)cc2)Sc2ccccc2N)cc1 (stereo not drawn)	-2	47*	60*	nt	nt	-72
CC(C)Oc1ccc(C(CCNCc2ccc(O)cc2)c2ccccc2)cc1 (stereo not drawn)	?	0	-18	-86	86*	25
COc1ccc(Cc2nc3ccc(C(=O)N(C)Cc4cc(C)[nH]n4)cc3o2)cc1OC	-8	1	2	5	2	-11
COc1ccc(-n2nc3c(N4CCC(C(=O)NCCc5ccccc5C)CC4)nnc(C)c3c2C)cc1	nt	nt	-18	-89	89*	nt
O=C(/C=C/c1ccc([N+](=O)[O-])s1)N1CCN(c2ccccc2)CC1	27	0	-9	-50	50	-5
COc1ccc2c(c1)oc(=O)c1cc(OC)ccc12	-152	6	79*	92*	-91	nt
Cc1cc(C)c2c(c1)/C(=N/NC(=O)c1cc(C)oc1C)CCC2	-2	-1	nt	-6	11	99*
CCOC(=O)SC1=N/C(=C\c2ccc(N(C)C)cc2)C(=O)S1	1	3	3	-8	7	nt
C[C@@H]1CN([C@@H](C)CO)C(=O)c2cccc(NC(=O)C3CC3)c2O[C@@H]1CN(C)S(=O)(=O)c1cccs1	20	nt	-5	nt	nt	5
CCSc1nnc(NC(=O)c2csc3c2CCC(C)C3)s1 (stereo not drawn)	nt	nt	4	23	-18	nt
O=C(C[C@@H]1CC[C@@H]2[C@H](COC[C@H](O)CN2Cc2ccc3c(c2)OCO3)O1)Nc1ccc(-c2ccccc2)cc1	16	nt	-2	nt	nt	80*
O=C(/C=C/c1ccco1)Nc1cccnc1	-44	53*	nt	42	-41	-99
C[C@H]1CN([C@@H](C)CO)C(=O)c2cccc(NS(=O)(=O)c3cccs3)c2O[C@@H]1CN(C)C(=O)NC1CCCCC1	-1	nt	1	nt	nt	nt
CC(C)Cc1cc(C(=O)Nc2ccc3c(c2)OCO3)no1	-9	58*	33	58	-52	-204
COc1cccc(/C=N/NC(=O)CN2CC(c3ccccc3)CC2=O)c1OC (stereo not drawn)	4	-4	nt	-94	94*	-2
O=C(N[C@@H]1C=C[C@H](CC(=O)N2CCc3ccccc3C2)O[C@H]1CO)C1CCOCC1	-10	nt	nt	nt	nt	nt
Cc1ccc(OCC(=O)c2cc(C)n(Cc3cccs3)c2C)c([N+](=O)[O-])n1	53*	-2	-31	-12	2	13
Cc1noc(C)c1S(=O)(=O)N(C)C[C@@H]1OCCCC[C@H](C)Oc2ccc(NC(=O)Nc3ccc(F)cc3)cc2C(=O)N([C@H](C)CO)C[C@@H]1C	6	nt	4	nt	nt	61*
CC(C)CC(=O)/C(=C\c1ccc(Cl)cc1Cl)n1cncn1	nt	nt	-17	-83	86*	nt
O=S(=O)(NCC[C@H]1CC[C@H](NS(=O)(=O)c2cccc(F)c2)[C@@H](CO)O1)c1cccc(F)c1	9	nt	nt	nt	nt	0
C[C@@H]1CN([C@@H](C)CO)C(=O)c2cccc(NC(=O)c3ccc(-c4nccs4)cc3)c2O[C@H]1CN(C)S(=O)(=O)c1cn(C)cn1	-6	nt	-2	nt	nt	nt
O=C(N/N=C/c1ccc([N+](=O)[O-])s1)C(O)c1ccccc1 (stereo not drawn)	36	-1	nt	-67	69*	48
O=C(NC1CCCC1)[C@@H]1[C@@H](CO)[C@@H]2Cn3c(cccc3=O)[C@@H]2N1CCc1ccccc1	nt	nt	nt	nt	nt	1
